About 8,800 targets were measured; listed, in parts, are those with a hit and a random draw of the rest. About 0.5% of all pairs of compound and target were hits.
Columns and labels:
Assay in all cases: log2 fold change, soluble protein after heating vs DMSO (PISA); higher = thermal stabilisation; K562 lysate, 10 uM; active = over 0.2 and 3.5 SD of the protein, either way, in both replicates (recomputed)
[1] = compound: CS(=O)(=O)CCNCc1ccc(-c2ccc3ncnc(Nc4ccc(OCc5cccc(F)c5)c(Cl)c4)c3c2)o1 [lapatinib]
Method in brief: (§1)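 Values give the log-two fold change in thermal stability against solvent controls, from duplicates. Crude K562 extract at 1 mg/mL protein, made by dounce homogenisation in PBS pH 7.4 with 1 mM MgCl2, was treated with 10 μM compound for 30 min. After 3 min heating across 48°C-58°C, aliquots were pooled, adjusted to 0.5% NP-40 at 4°C and centrifuged at 21,000xg for 90 min. The supernatant was measured by TMTpro 16plex LC-MS/MS with channel sums equalised.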

[2] = compound: CS(=O)(=O)N1CCN(Cc2cc3nc(-c4cccc5[nH]ncc45)nc(N4CCOCC4)c3s2)CC1 [pictilisib]
Method in brief: as §1

[3] = compound: C[C@@H](Oc1cc(-c2cnn(C3CCNCC3)c2)cnc1N)c1c(Cl)ccc(F)c1Cl [crizotinib]
Method in brief: as §1

[4] = compound: C[C@H](C1=CC=C(C=C1)C(=O)NC2=C3C=CNC3=NC=C2)N
Method in brief: as §1

[5] = compound: C[C@H](Nc1ncnc2nc[nH]c12)c1cc2cccc(Cl)c2c(=O)n1-c1ccccc1 [duvelisib]
Method in brief: as §1

[6] = compound: Cc1cc(Nc2cc(CN3CCOCC3)c3nc(C)c(Cc4ccc(Cl)cc4F)n3n2)n[nH]1 [gandotinib]
Method in brief: as §1

[7] = compound: Cc1cc(Nc2cc(N3CCN(C)CC3)nc(Sc3ccc(NC(=O)C4CC4)cc3)n2)n[nH]1 [tozasertib]
Method in brief: as §1

[8] = compound: Cc1ccc(-n2nc(C(C)(C)C)cc2NC(=O)Nc2ccc(OCCN3CCOCC3)c3ccccc23)cc1 [doramapimod]
Method in brief: as §1

[9] = compound: Cc1ccc(NC(=O)c2ccc(CN3CC[C@H](N(C)C)C3)c(C(F)(F)F)c2)cc1Nc1nccc(-c2cncnc2)n1 [bafetinib]
Method in brief: as §1

[10] = compound: Cc1cccc(CC(=O)N2CCc3c2ccc(-c2cn(C)c4ncnc(N)c24)c3F)n1
Method in brief: as §1

Measured: log2 fold change

THADA (UniProt Q6YHU6)
inactive: [1] -0.042 | [2] -0.06 | [3] -0.073 | [4] -0.041 | [5] -0.02 | [6] -0.064 | [7] -0.003 | [8] -0.002 | [9] -0.041 | [10] 0.086

TIMELESS (UniProt Q9UNS1)
inactive: [1] 0.017 | [2] -0.017 | [3] -0.077 | [4] -0.042 | [5] -0.029 | [6] -0.12 | [7] -0.026 | [8] -0.02 | [9] -0.082 | [10] 0.032

UBE2D1 (UniProt P51668)
Chain of UniProt P51668 (P51668 whole entry, looked up): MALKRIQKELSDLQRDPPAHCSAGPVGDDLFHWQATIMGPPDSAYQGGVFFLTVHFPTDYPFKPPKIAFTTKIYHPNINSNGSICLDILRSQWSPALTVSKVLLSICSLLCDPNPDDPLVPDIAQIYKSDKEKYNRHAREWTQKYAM
inactive: [1] 0.052 | [2] 0.043 | [3] 0.01 | [4] -0.012 | [5] 0.031 | [6] -0.047 | [7] 0.081 | [8] 0.038 | [9] -0.058 | [10] -0.033

TBCE (UniProt Q15813)
inactive: [1] -0.019 | [2] -0.039 | [3] -0.042 | [4] -0.002 | [5] 0.025 | [6] -0.034 | [7] -0.004 | [8] 0.001 | [9] 0.033 | [10] 0.039

TMEM97 (UniProt Q5BJF2)
Chain of UniProt Q5BJF2 (Q5BJF2 whole entry, looked up): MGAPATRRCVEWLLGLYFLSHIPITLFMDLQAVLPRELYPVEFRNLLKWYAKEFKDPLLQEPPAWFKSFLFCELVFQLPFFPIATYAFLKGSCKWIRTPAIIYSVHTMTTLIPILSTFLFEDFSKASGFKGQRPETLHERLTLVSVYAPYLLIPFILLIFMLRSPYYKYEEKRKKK
inactive: [1] -0.052 | [2] -0.004 | [3] 0.113 | [5] 0.014 | [6] 0.17 | [7] -0.013 | [8] -0.127 | [9] -0.015 | [10] 0.12
active: [4] -0.277

TELO2 (UniProt Q9Y4R8)
Chain of UniProt Q9Y4R8 (Q9Y4R8 whole entry, looked up): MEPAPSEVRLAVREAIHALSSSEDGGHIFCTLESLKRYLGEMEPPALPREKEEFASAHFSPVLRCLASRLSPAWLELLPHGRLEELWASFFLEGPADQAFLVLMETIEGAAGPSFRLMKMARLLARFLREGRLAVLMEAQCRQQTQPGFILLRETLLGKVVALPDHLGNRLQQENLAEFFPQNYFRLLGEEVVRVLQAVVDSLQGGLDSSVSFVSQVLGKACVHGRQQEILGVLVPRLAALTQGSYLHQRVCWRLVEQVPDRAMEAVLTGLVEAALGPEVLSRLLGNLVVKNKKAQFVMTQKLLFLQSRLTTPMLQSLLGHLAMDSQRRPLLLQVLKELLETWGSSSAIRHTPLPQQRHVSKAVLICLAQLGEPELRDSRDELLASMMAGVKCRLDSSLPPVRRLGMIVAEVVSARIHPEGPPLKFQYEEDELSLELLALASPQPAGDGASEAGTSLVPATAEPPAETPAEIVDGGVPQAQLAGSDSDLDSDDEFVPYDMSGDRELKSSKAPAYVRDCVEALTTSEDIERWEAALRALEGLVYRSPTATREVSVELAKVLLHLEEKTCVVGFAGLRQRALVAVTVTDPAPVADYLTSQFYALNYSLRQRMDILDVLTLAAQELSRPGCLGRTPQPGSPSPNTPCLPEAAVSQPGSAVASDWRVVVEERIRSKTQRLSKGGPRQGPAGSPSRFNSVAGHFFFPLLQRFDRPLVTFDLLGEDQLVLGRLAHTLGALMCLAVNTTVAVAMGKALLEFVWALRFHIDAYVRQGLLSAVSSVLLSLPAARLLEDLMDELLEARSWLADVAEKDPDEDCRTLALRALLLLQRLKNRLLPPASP
inactive: [1] -0.016 | [2] -0.01 | [3] -0.053 | [4] -0.038 | [5] -0.015 | [6] -0.087 | [7] -0.012 | [8] 0.037 | [9] -0.054 | [10] 0.056

TUBB6 (UniProt Q9BUF5)
inactive: [1] -0.038 | [2] -0.015 | [3] -0.056 | [4] 0.003 | [5] 0.009 | [6] -0.009 | [7] -0.02 | [8] -0.047 | [9] -0.023 | [10] -0.018

TRMT10A (UniProt Q8TBZ6)
inactive: [1] 0.042 | [2] 0.083 | [3] 0.031 | [4] -0.041 | [5] 0.001 | [6] 0.02 | [7] -0.047 | [8] 0.001 | [9] 0.012 | [10] 0.059

TPM4 (UniProt P67936)
inactive: [1] -0.002 | [2] -0.043 | [3] 0.003 | [4] -0.001 | [5] -0.021 | [6] 0.039 | [7] -0.098 | [8] -0.029 | [9] -0.055 | [10] -0.018

TRAPPC6A isoform 2 (UniProt O75865)
Chain of UniProt O75865 (O75865 whole entry, looked up): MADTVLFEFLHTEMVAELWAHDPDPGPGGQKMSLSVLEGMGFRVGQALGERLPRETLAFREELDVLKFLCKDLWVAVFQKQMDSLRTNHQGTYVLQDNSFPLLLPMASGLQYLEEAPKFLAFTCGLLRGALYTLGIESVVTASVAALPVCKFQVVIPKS
inactive: [1] 0.02 | [2] 0.015 | [3] 0.001 | [4] -0.146 | [5] -0.006 | [6] 0.14 | [7] -0.039 | [8] -0.01 | [9] 0.017 | [10] 0.05

THOC5 (UniProt Q13769)
inactive: [1] -0.036 | [2] -0.007 | [3] -0.011 | [4] -0.024 | [5] -0.009 | [6] -0.021 | [7] -0.01 | [8] 0.02 | [9] -0.009 | [10] 0.035

TUBB3 (UniProt Q13509)
Chain of UniProt Q13509 (Q13509 whole entry, looked up): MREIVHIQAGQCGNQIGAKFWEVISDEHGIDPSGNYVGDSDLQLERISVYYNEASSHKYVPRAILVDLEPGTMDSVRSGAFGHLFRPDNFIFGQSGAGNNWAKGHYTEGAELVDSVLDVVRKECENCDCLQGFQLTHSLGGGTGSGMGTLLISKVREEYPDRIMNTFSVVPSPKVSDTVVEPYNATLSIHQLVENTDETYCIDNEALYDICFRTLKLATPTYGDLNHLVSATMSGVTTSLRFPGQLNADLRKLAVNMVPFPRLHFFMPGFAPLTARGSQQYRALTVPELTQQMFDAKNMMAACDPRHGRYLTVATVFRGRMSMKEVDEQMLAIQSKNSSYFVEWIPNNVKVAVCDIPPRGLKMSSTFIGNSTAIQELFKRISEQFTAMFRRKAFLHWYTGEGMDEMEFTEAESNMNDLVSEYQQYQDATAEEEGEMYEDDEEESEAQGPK
inactive: [1] 0.015 | [2] 0.032 | [3] -0.027 | [4] 0.018 | [5] 0.026 | [6] 0.02 | [7] 0.001 | [8] -0.005 | [9] 0.021 | [10] 0.001

TUBB1 (UniProt Q9H4B7)
inactive: [1] -0.006 | [2] -0.007 | [3] -0.025 | [4] 0.093 | [5] -0.01 | [6] -0.015 | [7] -0.027 | [8] -0.046 | [9] 0.036 | [10] -0.06

TUBB4B (UniProt P68371)
inactive: [1] 0.027 | [2] 0.017 | [3] -0.027 | [4] 0.053 | [5] -0.029 | [6] 0.004 | [7] 0.011 | [8] -0.024 | [9] 0.027 | [10] -0.043

TRIM65 (UniProt Q6PJ69)
inactive: [1] 0.028 | [2] -0.035 | [3] -0.046 | [4] -0.06 | [5] 0.072 | [6] -0.102 | [7] 0.042 | [8] -0.02 | [9] 0.034 | [10] 0.088

TUBB (UniProt P07437)
Chain of UniProt P07437 (P07437 whole entry, looked up): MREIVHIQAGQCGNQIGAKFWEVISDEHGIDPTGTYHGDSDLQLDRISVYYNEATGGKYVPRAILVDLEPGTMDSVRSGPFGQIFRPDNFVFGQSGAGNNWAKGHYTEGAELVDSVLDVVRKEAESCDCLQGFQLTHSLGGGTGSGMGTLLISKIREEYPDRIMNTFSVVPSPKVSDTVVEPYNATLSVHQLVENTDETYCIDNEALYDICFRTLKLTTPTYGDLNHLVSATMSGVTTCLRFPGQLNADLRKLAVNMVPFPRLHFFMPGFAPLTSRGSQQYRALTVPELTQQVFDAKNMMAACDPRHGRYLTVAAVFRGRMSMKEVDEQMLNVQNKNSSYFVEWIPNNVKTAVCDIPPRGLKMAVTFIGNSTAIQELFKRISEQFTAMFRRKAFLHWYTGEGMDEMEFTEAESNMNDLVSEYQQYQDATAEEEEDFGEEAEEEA
inactive: [1] -0.035 | [2] -0.002 | [3] -0.043 | [4] -0.005 | [5] 0.008 | [6] 0.065 | [7] -0.022 | [8] -0.047 | [9] 0.024 | [10] -0.01

TXNRD2 (UniProt Q9NNW7)
Chain of UniProt Q9NNW7 (Q9NNW7 whole entry, looked up): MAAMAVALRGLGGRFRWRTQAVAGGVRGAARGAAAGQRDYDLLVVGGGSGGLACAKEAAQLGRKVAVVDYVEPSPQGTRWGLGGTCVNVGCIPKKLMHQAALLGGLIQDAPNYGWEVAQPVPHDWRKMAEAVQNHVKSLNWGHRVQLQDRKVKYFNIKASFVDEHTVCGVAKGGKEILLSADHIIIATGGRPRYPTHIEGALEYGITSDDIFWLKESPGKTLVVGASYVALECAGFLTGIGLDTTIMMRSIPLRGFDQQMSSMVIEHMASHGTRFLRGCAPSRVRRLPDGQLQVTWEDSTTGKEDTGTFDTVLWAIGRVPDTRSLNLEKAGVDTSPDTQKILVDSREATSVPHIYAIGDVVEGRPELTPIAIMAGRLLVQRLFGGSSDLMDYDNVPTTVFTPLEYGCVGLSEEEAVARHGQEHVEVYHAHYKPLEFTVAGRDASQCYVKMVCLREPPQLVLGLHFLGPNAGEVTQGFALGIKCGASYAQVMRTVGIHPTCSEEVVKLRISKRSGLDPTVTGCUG
inactive: [1] 0 | [2] -0.017 | [3] 0.003 | [4] -0.046 | [5] 0.084 | [6] 0.059 | [7] -0.042 | [8] -0.066 | [9] 0.041 | [10] 0.034

TRAPPC10 (UniProt P48553)
Chain of UniProt P48553 (P48553 whole entry, looked up): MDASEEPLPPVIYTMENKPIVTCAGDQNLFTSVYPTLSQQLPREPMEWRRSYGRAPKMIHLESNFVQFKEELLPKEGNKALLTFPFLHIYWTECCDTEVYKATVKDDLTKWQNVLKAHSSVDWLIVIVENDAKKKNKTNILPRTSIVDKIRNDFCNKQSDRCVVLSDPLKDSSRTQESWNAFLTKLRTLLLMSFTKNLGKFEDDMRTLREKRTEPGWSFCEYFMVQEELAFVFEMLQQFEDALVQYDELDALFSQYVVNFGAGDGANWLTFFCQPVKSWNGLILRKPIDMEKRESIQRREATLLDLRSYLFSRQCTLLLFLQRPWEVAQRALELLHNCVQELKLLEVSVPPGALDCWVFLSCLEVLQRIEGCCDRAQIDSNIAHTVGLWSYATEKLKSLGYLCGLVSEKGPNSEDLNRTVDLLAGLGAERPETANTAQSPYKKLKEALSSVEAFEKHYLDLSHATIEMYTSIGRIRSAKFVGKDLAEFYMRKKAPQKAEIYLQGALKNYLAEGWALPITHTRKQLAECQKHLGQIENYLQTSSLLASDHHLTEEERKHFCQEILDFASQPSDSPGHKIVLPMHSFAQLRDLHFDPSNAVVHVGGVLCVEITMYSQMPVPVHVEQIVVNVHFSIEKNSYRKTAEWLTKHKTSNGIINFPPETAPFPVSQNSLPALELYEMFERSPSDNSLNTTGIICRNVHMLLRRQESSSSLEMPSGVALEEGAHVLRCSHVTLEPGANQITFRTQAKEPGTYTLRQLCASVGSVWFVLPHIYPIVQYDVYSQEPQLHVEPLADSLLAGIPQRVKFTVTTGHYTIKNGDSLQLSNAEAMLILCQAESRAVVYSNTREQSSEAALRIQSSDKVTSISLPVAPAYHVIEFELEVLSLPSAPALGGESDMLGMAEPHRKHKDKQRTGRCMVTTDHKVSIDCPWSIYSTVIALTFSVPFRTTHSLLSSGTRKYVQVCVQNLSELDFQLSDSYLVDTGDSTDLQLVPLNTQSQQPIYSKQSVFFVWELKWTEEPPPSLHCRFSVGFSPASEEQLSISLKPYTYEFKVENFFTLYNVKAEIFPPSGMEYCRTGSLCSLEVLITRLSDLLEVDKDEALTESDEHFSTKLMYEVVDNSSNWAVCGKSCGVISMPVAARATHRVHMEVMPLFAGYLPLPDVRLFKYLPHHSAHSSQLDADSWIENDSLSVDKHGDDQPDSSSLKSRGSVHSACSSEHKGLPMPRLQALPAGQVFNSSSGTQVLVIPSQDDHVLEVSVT
inactive: [1] 0 | [2] 0 | [3] -0.034 | [4] -0.101 | [5] -0.016 | [6] 0.022 | [7] -0.01 | [8] -0.027 | [9] -0.007 | [10] 0.074

TRIM56 (UniProt Q9BRZ2)
inactive: [1] 0.001 | [2] -0.002 | [3] -0.002 | [4] 0.085 | [5] 0.003 | [6] -0.071 | [7] 0 | [8] 0.023 | [9] -0.132 | [10] 0.085

TYMS (UniProt P04818)
inactive: [1] -0.007 | [2] -0.017 | [3] 0.002 | [4] 0.003 | [5] 0.018 | [6] 0.058 | [7] 0.011 | [8] -0.019 | [9] -0.005 | [10] -0.017

TRIM23 (UniProt P36406)
inactive: [1] -0.063 | [2] -0.12 | [3] -0.003 | [4] -0.235 | [5] 0.134 | [7] 0.026 | [8] 0.01 | [9] -0.088 | [10] 0.297
active: [6] 0.372

TNFAIP3 (UniProt P21580)
inactive: [1] -0.032 | [2] 0.052 | [3] -0.013 | [4] 0.032 | [5] 0.038 | [6] -0.075 | [7] 0.744 | [8] 0.084 | [9] -0.02 | [10] -0.023

TMEM87A (UniProt Q8NBN3)
active: [6] 0.242 | [10] 0.248
inactive: [1] -0.007 | [2] -0.015 | [3] 0.016 | [4] -0.082 | [5] 0.012 | [7] -0.029 | [8] 0.026 | [9] -0.007

UGDH (UniProt O60701)
inactive: [1] 0.009 | [2] -0.021 | [3] -0.015 | [4] 0.037 | [5] -0.063 | [6] -0.067 | [7] -0.073 | [8] -0.053 | [9] -0.019 | [10] -0.022

UBP1 (UniProt Q9NZI7)
inactive: [1] 0.049 | [2] -0.004 | [3] -0.202 | [4] 0.206 | [5] -0.025 | [6] -0.01 | [7] -0.043 | [8] 0.15 | [9] -0.029 | [10] -0.124

TLE3 isoform 5 (UniProt Q04726)
inactive: [1] 0.011 | [2] 0.127 | [3] 0.001 | [4] -0.409 | [5] 0.031 | [6] -0.062 | [7] -0.089 | [8] -0.061 | [9] 0.084 | [10] 0.084

TRMT2A (UniProt Q8IZ69)
inactive: [1] -0.01 | [2] -0.057 | [3] -0.017 | [4] -0.002 | [5] -0.036 | [6] -0.03 | [7] 0.001 | [8] -0.002 | [9] -0.016 | [10] 0.009

TRMT12 (UniProt Q53H54)
inactive: [1] 0.064 | [2] -0.02 | [3] -0.03 | [4] -0.289 | [5] 0.055 | [6] -0.054 | [7] -0.021 | [8] 0.059 | [9] -0.021 | [10] 0.14

TBK1 (UniProt Q9UHD2)
active: [3] 0.469
inactive: [1] 0.042 | [2] 0.054 | [4] -0.059 | [5] -0.046 | [6] 0.342 | [7] 0.314 | [8] -0.024 | [9] 0.007 | [10] -0.044

TUBGCP3 (UniProt Q96CW5)
Chain of UniProt Q96CW5 (Q96CW5 whole entry, looked up): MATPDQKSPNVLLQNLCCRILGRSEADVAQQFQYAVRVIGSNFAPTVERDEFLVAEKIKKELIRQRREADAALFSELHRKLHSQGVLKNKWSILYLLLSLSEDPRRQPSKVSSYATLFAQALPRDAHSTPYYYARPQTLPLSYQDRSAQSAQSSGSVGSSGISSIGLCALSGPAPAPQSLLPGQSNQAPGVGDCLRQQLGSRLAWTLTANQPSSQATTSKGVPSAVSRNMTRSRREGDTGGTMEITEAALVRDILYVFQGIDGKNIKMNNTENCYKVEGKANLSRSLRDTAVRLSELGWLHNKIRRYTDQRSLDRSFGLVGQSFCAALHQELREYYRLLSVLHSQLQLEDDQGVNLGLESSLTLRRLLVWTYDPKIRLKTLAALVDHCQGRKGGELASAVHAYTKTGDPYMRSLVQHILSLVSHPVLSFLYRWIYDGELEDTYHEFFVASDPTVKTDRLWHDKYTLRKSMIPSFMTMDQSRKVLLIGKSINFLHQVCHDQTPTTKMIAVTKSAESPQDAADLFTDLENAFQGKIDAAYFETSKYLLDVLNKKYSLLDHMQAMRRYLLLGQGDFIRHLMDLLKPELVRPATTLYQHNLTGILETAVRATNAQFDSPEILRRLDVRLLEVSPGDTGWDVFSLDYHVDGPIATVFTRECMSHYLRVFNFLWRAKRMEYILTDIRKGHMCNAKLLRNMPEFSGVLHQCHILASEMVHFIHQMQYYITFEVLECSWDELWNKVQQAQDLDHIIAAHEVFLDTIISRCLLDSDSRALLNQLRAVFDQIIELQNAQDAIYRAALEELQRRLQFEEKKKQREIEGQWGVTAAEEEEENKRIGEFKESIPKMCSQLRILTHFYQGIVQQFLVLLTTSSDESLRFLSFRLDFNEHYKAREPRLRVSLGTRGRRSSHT
inactive: [1] -0.017 | [2] 0.012 | [3] -0.055 | [4] -0.012 | [5] 0.036 | [6] -0.054 | [7] 0.027 | [8] 0.014 | [9] -0.057 | [10] 0.013

Source: the supplement of paper PMC10849652
